Results filed as inconclusive are left out. The source made the active and inactive calls. Unless noted, calls come from the whole dose curve; as a rule, active = well fitted curve in the direction sought with a large enough effect in the repeat runs; inconclusive = weak or mixed curves; inactive = no such curve, though single readings can be large; an effect the other way counts as inactive or inconclusive.
How the values were obtained:
[1] = biological target: Thyrotropin receptor (Homo sapiens) (UniProt P16473); experiment: qHTS assay to identify small molecule antagonists of the thyroid stimulating hormone receptor (TSHR) signaling pathway (AID 1259385; calls by dose curve; note: nearly all actives have a fitted effect of over 20% in size)
In short: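 TSHR-HEK293 cells were plated and held 18 h at 37C/5% CO2, then given compound plus Ro20-1724 and stimulated with TSH at 1.5 ng/mL final. After 30 min at room temperature, cAMP was detected with cAMP-d2/anti-cAMP-cryptate (1 h) by fluorescence.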

[2] = qHTS assay to identify small molecule agonists of the estrogen receptor alpha (ER-alpha) signaling pathway in the presence of an antagonist - cell viability counter screen (AID 1259386);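 note: series mostly up to about 92 µM; cells exposed to compounds for 22 h at 37 °C before the viability read; nearly all actives have a fitted effect of over 30% in size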
In short: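 Using estrogen-depleted VM7Luc4E2 cells, the 15-concentration compound series was applied together with 10.0nM ICI-182,780 and incubated 22hr at 37C/5% CO2. Cell viability was then scored by CellTiter-Fluor.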

[3] = biological target: Progesterone receptor (Homo sapiens) (UniProt P06401); experiment: qHTS assay to identify small molecule agonists of the progesterone receptor (PR) signaling pathway (AID 1346784; calls by dose curve; note: nearly all actives have a fitted effect of over 30% in size)
In short: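 Agonist mode, quantitative HTS format in a HEK 293T line expressing a UAS-controlled beta-lactamase reporter; 16 hr compound exposure at 37C in 2% charcoal-stripped FBS, then LiveBLAzer B/G FRET fluorescence.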

[4] = biological target: Progesterone receptor (Homo sapiens) (UniProt P06401); experiment: qHTS assay to identify small molecule antagonists of the progesterone receptor (PR) signaling pathway (AID 1346795; active = well fitted inhibition curve with a large enough effect in the signal ratio in the repeat runs, not every such curve was filed as active; the % refers to the signal ratio)
In short: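 HEK293T PR-UAS-bla reporter cells in charcoal-stripped serum (2%) received compound after a 6 hr settling period, followed by R5020 agonist at 1 nM final; 16 hr incubation preceded the FRET substrate step and fluorescence measurement.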

[5] = qHTS assay to identify small molecule antagonists of the progesterone receptor (PR) signaling pathway - cell viability counter screen (AID 1346798); note: series mostly up to about 92 µM; nearly all actives have a fitted effect of over 50% in size
In short: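 Same-well multiplex: after 16 hr at 37C with compound and R5020 stimulation, HEK293T cells carrying a UAS-bla reporter received LiveBLAzer substrate (2 hr RT), then CellTiter-Glo (30 min RT) for luminescent viability.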

[6] = qHTS assay to identify small molecule agonists of the progesterone receptor (PR) signaling pathway - cell viability counter screen (AID 1346799; calls by dose curve; note: nearly all actives have a fitted effect of over 45% in size)
In short: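 Counter screen for cytotoxicity: compound-treated PR-UAS-bla HEK293T cells (16 hr, 37C, 5% CO2) were assayed with CellTiter-Glo, luminescence measured after 30 min at room temperature.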

[7] = qHTS assay to identify small molecule antagonists of the TGF-beta/Smad signaling pathway - cell viability counter screen (AID 1346824); note: nearly all actives have a fitted effect of over 50% in size
In short: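 SBE-bla HEK 293T cells were plated overnight at 37 C, then given compounds in DMSO plus TGF-beta1 (added as 0.25 ng/mL solution) for 5 hr. After the bla read, CellTiter-Glo was added to the same wells and luminescence read after 30 min at room temperature.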

[8] = qHTS assay to identify small molecule agonists of the TGF-beta/Smad signaling pathway - cell viability counter screen (AID 1346829); note: top concentration of the series differs between compounds; nearly all actives have a fitted effect of over 45% in size
In short: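 Same-well cytotoxicity: CellTiter-Glo added after the 2 hr room-temperature beta-lactamase substrate step, luminescence measured 30 min later; cells had 5 hr of compound at 37 C.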

[9] = qHTS assay to identify small molecule agonists of the TGF-beta/Smad signaling pathway (AID 1346859; active = well fitted activation curve with a large enough effect in the signal ratio in the repeat runs, not every such curve was filed as active; the % refers to the signal ratio; note: series mostly up to about 77 µM)
In short: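 Smad-responsive beta-lactamase reporter cells (HEK 293T) received compounds from DMSO stocks after overnight attachment, were incubated 5 hr, then treated 2 hr with FRET substrate before dual-emission fluorescence measurement (405 nm excitation).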

[10] = biological target: Thyrotropin-releasing hormone receptor (Homo sapiens) (UniProt P34981); experiment: qHTS assay to identify small molecule antagonists of the thyrotropin-releasing hormone receptor (TRHR) signaling pathway (AID 1346877; active = well fitted inhibition curve with a large enough effect in the repeat runs, not every such curve was filed as active; note: series mostly up to about 51 µM)
In short: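 Calcium signal in dye-loaded TRHR/HEK293 cells; compounds added 5 min before TRH (1 nM final); fluorescence monitored 3 min at 1 s steps.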
% is set by controls: 0 for no effect and ±100 for the full control effect.

Chain of Progesterone receptor (Homo sapiens) (P06401 whole entry, looked up): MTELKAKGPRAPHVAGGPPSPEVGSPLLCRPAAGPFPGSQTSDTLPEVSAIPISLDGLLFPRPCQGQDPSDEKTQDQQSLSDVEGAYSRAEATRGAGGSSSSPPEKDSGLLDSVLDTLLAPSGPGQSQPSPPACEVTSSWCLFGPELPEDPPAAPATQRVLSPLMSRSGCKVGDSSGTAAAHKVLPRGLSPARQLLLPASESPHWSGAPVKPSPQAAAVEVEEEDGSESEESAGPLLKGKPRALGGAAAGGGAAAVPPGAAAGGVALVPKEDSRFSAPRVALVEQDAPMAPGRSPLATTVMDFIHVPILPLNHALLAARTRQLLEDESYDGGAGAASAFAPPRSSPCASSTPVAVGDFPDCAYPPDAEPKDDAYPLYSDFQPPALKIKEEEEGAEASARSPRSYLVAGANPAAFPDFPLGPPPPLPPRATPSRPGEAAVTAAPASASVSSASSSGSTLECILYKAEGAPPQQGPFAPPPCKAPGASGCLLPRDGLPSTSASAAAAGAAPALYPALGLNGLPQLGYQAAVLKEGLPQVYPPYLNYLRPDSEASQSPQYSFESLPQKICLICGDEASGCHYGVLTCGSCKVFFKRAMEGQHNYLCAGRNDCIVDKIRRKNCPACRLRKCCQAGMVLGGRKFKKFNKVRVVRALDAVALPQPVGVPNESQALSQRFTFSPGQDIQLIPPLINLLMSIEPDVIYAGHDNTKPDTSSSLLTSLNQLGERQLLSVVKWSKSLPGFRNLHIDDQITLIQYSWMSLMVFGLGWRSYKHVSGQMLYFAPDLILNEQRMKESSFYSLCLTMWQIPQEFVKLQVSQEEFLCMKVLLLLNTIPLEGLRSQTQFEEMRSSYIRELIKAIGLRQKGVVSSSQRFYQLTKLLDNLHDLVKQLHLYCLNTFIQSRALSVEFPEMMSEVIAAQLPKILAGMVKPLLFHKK
Chain of Thyrotropin-releasing hormone receptor (Homo sapiens) (P34981 whole entry, looked up): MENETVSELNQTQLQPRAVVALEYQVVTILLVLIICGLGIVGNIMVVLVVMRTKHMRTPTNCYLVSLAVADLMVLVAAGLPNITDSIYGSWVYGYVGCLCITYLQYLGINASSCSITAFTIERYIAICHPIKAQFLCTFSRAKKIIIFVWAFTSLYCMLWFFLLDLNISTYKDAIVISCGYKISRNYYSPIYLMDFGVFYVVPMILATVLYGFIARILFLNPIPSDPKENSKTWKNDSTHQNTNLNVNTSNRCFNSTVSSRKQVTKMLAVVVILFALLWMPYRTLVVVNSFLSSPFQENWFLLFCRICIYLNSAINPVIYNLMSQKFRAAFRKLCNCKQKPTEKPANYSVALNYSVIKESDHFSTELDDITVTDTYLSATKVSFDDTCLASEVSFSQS
Chain of Thyrotropin receptor (Homo sapiens) (P16473 whole entry, looked up): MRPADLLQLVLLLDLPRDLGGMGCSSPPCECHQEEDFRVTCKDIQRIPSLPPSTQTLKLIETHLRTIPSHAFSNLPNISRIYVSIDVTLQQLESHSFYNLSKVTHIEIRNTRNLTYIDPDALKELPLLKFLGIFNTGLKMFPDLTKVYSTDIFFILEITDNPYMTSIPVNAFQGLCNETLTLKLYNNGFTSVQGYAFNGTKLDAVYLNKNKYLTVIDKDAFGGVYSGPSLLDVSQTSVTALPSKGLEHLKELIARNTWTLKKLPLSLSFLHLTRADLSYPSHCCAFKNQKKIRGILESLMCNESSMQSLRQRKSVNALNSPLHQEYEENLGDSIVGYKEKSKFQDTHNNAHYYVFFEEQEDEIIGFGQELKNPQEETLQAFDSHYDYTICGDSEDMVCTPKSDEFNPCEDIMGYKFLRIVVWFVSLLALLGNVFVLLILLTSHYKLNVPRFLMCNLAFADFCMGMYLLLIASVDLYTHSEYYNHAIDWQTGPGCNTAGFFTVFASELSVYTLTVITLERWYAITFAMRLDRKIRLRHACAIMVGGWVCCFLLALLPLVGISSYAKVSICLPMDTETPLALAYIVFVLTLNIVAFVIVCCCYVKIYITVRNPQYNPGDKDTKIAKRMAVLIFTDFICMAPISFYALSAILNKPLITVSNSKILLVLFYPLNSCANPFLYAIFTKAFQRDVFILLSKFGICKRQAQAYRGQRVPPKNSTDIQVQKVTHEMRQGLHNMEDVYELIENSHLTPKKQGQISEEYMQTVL

C=CCOC(=O)/C=C\C(=O)OCC=C
inactive: Potency [1] | Potency [2] | Potency [3] | Potency [4] | Potency [5] | Potency [6] | outcome [7] | outcome [8] | outcome [9] | outcome [10]

CO[Si](C)(OC)OC
inactive: Potency [1] | Potency [2] | Potency [3] | Potency [4] | Potency [5] | Potency [6] | outcome [7] | outcome [8]

O=Cc1c(Cl)cccc1Cl
inactive: Potency [1] | Potency [2] | Potency [3] | Potency [4] | Potency [5] | Potency [6] | outcome [7] | outcome [8] | outcome [9] | outcome [10]

C[N+]1(C)CCC(=C(c2ccccc2)c2ccccc2)CC1
inactive: Potency [1] | Potency [2] | Potency [3] | Potency [4] | Potency [5] | Potency [6] | outcome [7] | outcome [8] | outcome [9] | outcome [10]

CCCOC(=O)c1ccc(N)cc1
inactive: Potency [1] | Potency [2] | Potency [3] | Potency [4] | Potency [5] | Potency [6] | outcome [7] | outcome [8]

CC(=O)N(c1onc(C)c1C)S(=O)(=O)c1ccc(N)cc1
inactive: Potency [1] | Potency [2] | Potency [3] | Potency [4] | Potency [5] | Potency [6] | outcome [7] | outcome [8] | outcome [9]

ON(Cc1ccccc1)Cc1ccccc1
inactive: Potency [1] | Potency [2] | Potency [3] | Potency [4] | Potency [5] | Potency [6] | outcome [7] | outcome [8] | outcome [10]

C/C(=N/NC(=O)c1ccncc1)C(=O)O
inactive: Potency [1] | Potency [2] | Potency [3] | Potency [4] | Potency [5] | Potency [6] | outcome [7] | outcome [8] | outcome [9]

CC(=O)Nc1ccc(N)cc1
inactive: Potency [1] | Potency [2] | Potency [3] | Potency [4] | Potency [5] | Potency [6] | outcome [7] | outcome [8] | outcome [9]

CC1=C(C=O)C(C)(C)CCC1
inactive: Potency [1] | Potency [2] | Potency [3] | Potency [4] | Potency [5] | Potency [6] | outcome [7] | outcome [8] | outcome [9] | outcome [10]

COc1ccc(CCC(=O)c2c(O)cc(O[C@@H]3O[C@H](CO)[C@@H](O)[C@H](O)[C@H]3O[C@@H]3O[C@@H](C)[C@H](O)[C@@H](O)[C@H]3O)cc2O)cc1O
inactive: Potency [1] | Potency [2] | Potency [3] | Potency [4] | Potency [5] | Potency [6] | outcome [7] | outcome [8] | outcome [9] | outcome [10]

CNC(=O)N(c1ccccc1)c1ccccc1
inactive: Potency [1] | Potency [2] | Potency [3] | Potency [4] | Potency [5] | Potency [6] | outcome [7] | outcome [8]

Nc1ccc(S(=O)(=O)O)c(N)c1
inactive: Potency [1] | Potency [2] | Potency [3] | Potency [4] | Potency [5] | Potency [6] | outcome [7] | outcome [8] | outcome [9]

Cc1ccccc1N1C(=O)c2cc(S(N)(=O)=O)c(Cl)cc2NC1C (stereo not given)
inactive: Potency [1] | Potency [2] | Potency [3] | Potency [4] | Potency [5] | Potency [6] | outcome [7] | outcome [8] | outcome [9]

CCOCCn1c(C2CCN(CCc3ccc(C(C)(C)C(=O)O)cc3)CC2)nc2ccccc21
inactive: Potency [1] | Potency [2] | Potency [3] | Potency [4] | Potency [5] | Potency [6] | outcome [7] | outcome [8] | outcome [9] | outcome [10]

CN1CCN(c2c(F)cc3c(=O)c(C(=O)O)cn4c3c2OCN4C)CC1
inactive: activity change, negative = inhibition [1] -3.1% [at 19 µM] | activity change, negative = cytotoxicity [2] 0.0729% [at 19 µM] | activation [3] 1.06% [at 19 µM] | activity change, negative = inhibition [4] 0.0233% [at 18.9 µM] | activity change, negative = cytotoxicity [5] 10.3% [at 18.9 µM] | activity change, negative = cytotoxicity [6] 0.954% [at 19 µM] | viability change, negative = cytotoxic [7] 1.7% [at 15.8 µM] | activity change, negative = cytotoxicity [8] -7.56% [at 15.8 µM] | activity, negative = inhibition [10] 2.89% [at 10.5 µM]

CC#N
inactive: Potency [1] | Potency [2] | Potency [3] | Potency [4] | Potency [5] | Potency [6] | outcome [7] | outcome [8] | outcome [9] | outcome [10]

O=C(O)c1ccccc1NCCc1ccccc1
inactive: Potency [1] | Potency [2] | Potency [3] | Potency [4] | Potency [6] | outcome [8] | outcome [9] | outcome [10]

CCCCCCCCCCOS(=O)(=O)O
inactive: Potency [1] | Potency [2] | Potency [3] | Potency [4] | outcome [7] | outcome [8] | outcome [10]

Cc1cc(O)c2c(O)c3c(O)cccc3cc2c1
inactive: Potency [1] | Potency [2] | Potency [3] | Potency [4] | Potency [5] | outcome [7] | outcome [8] | outcome [9]

Cc1ccnc2ccccc12
inactive: Potency [1] | Potency [2] | Potency [3] | Potency [4] | Potency [6] | outcome [7] | outcome [8] | outcome [9] | outcome [10]

CCOC(=O)/C=C/C(=O)O
inactive: Potency [1] | Potency [2] | Potency [3] | Potency [4] | Potency [6] | outcome [7] | outcome [8] | outcome [9] | outcome [10]

OCC1CC=CCC1 (stereo not given)
inactive: Potency [1] | Potency [2] | Potency [3] | Potency [4] | Potency [5] | Potency [6] | outcome [8] | outcome [9]

CC(C)(O)c1ccccc1CC[C@@H](SCC1(CC(=O)O)CC1)c1cccc(/C=C/c2ccc3ccc(Cl)cc3n2)c1
inactive: Potency [1] | Potency [2] | Potency [3] | Potency [4] | Potency [5] | outcome [7] | outcome [8] | outcome [9] | outcome [10]
